The whole screen tested about 310,000 compounds, of which about 410 (0.13%) were called active. Not shown: some 2% with an inconclusive outcome. Only a sample is shown. Results with a measured potency or affinity are listed apart. Unmarked numbers belong to inactive results. No rule for the calls is given here.
assay: RSV antiviral activity via CPE protection, HEp-2 cells, primary 10 µM value included (AID 2391); details: RSV-induced CPE inhibition, at 10 µM, hits give high values

Row | Structure (SMILES) | CPE inhibition
1 | Cc1cc(NC(=O)CCC(=O)N(CC(=O)NCC2CCCO2)c2cccc(F)c2)no1 (stereo not given) | 0.87%
2 | CC(=O)NC1(C(F)(F)F)C(=O)Nc2c1c(=O)[nH]c(=O)n2-c1ccccc1 (stereo not given) | -0.08%
3 | CCCCCCC(=O)N1CCC(c2nc3c(nnn3Cc3ccccc3Cl)c(=O)[nH]2)CC1 | -3.63%
4 | Cc1ccc(Nc2ccc(S(=O)(=O)N3CCOCC3)cc2[N+](=O)[O-])cc1C | 7.23%
5 | CC1=Nc2cc(C(=O)N3CCCCC3)ccc2Sc2ccc(C)cc21 | 4.9%
6 | CC1=Nc2cc(C(=O)N3CCCC3)ccc2Sc2ccc(C)cc21 | 3.72%
7 | COc1ccc(N2CCN(c3nc(C)c(C)c(=O)[nH]3)CC2)cc1 | 1.02%
8 | COCCOc1cc(NC(=O)CS(=O)CC(=O)N(C)C)c(Cl)cc1Cl (stereo not given) | 1.9%
9 | O=C(Nc1ccc(Nc2ccccc2)cc1)C1CC1 | 0.83%
10 | O=C(Nc1ccccc1)c1ccc(NC(=O)C2CC2)cc1 | 2.88%
11 | CNC(=O)CO/N=C/c1ccc(N(C)C)cc1 | 2.24%
12 | COc1ccc2cc(CN(Cc3cccnc3)S(=O)(=O)c3ccccc3)c(=O)[nH]c2c1 | 5.1%
13 | CCCNC(=O)c1cc(S(=O)(=O)N2CCCCC2)ccc1N1CCOCC1 | -0.63%
14 | CCn1c(-c2nonc2NC(=O)c2ccccc2)nc2ccccc21 | -1.62%
15 | CCC(=O)Nc1nonc1-c1nc2ccccc2n1CC(C)C | 4.88%
16 | CC(C)NC(=O)CSc1ccccc1C(=O)NNC(=O)Cn1ccc(C(F)(F)F)n1 | -1.83%
17 | CCOc1ccc(C(C)=O)cc1CN1C(=O)NC2(CCCCCC2)C1=O | -0.88%
18 | CCOC(=O)c1nn(-c2ccccc2)c(=O)cc1OCC(=O)Nc1cc(C)ccc1OC | 0.86%
19 | O=C(NCc1cccs1)C1CCN(C(=O)NCc2ccccc2)CC1 | 0.51%
20 | COc1cc2c3c(c1)/C(=C1/SC(=S)NC1=O)C(=O)N3C(C)(C)C=C2C | 17.4%
21 | CCN1C(=O)/C(=C2/C(=O)N3c4c(cc(OC(C)=O)cc42)C(C)=CC3(C)C)SC1=S | 7.27%
22 | Cc1ccc(OCCNC(=O)CCc2ccccc2)cc1C | -0.93%
23 | CCc1nccn1S(=O)(=O)c1ccc2ccccc2c1 | 1.31%
24 | O=C(N/N=C/c1cccnc1)c1cc(C2CC2)nc2ccccc12 | 1.57%

Row | Structure (SMILES) | CPE inhibition
25 | C/C(N)=C(/C#N)C(=O)CSc1cc(C)c2ccccc2n1 | 12.3%
26 | Cc1cc(C)c2nc(SCC#N)cc(C)c2c1 | 11.1%
27 | CC(C)S(=O)(=O)CC(=O)c1ccc(Cl)cc1 | 1.72%
28 | O=C(Cn1c2ccccc2c2nc3n(c(=O)c21)CCS3)Nc1ccccc1 | 0.68%
29 | Cc1ccc(C(=O)Nc2ccc3c(c2)C(=O)NC3=O)cc1 | 3.34%
30 | COc1cc(-c2nnc(SCc3ccccc3Cl)o2)cc(OC)c1OC | 10.5%
31 | COc1cc(OC)cc(-c2nnc(SCc3c(F)cccc3Cl)o2)c1 | 9.5%
32 | CCc1nn(CC(=O)NCCCN(Cc2ccccc2)C(C)C)c(=O)c2cc3sccc3n12 | 3.25%
33 | CC(OC(=O)CSc1ccc(F)cc1)C(=O)NC1(C#N)CCCCC1 (stereo not given) | 1.61%
34 | CC(C)(C)SCCNS(=O)(=O)c1ccccc1 | 2.31%
35 | COc1ccc(/C=C(/NC(=O)c2ccccc2)c2nc3ccccc3[nH]2)cc1OC | 1.75%
36 | Cc1ccc(C(=O)N/C(=C\c2cccs2)c2nc3ccccc3[nH]2)cc1 | 1.69%
37 | COc1ccc(C(=O)N/C(=C/c2cccs2)C(=O)NN)cc1OC | 0.82%
38 | O=C(N/C(=C/c1cccs1)c1nc2ccccc2[nH]1)c1ccccc1 | -0.44%
39 | Cc1cc(C)c(C(=O)Nc2ccc(S(=O)(=O)Nc3onc(C)c3C)cc2)c(C)c1 | 0.27%
40 | Cc1ccc2c(=O)cc(C(=O)Nc3ccc(S(=O)(=O)Nc4onc(C)c4C)cc3)oc2c1 | 1.69%
41 | Cc1ccc2oc(C(=O)Nc3ccc(S(=O)(=O)Nc4ncccn4)cc3)c(C)c2c1 | 1.95%
42 | Cc1ccc2oc(C(=O)Nc3ccc(S(=O)(=O)Nc4onc(C)c4C)cc3)cc(=O)c2c1 | 1.61%
43 | O=C(N/N=C/c1cc2c(cc1Cl)OCO2)c1cccc(Br)c1 | 0.51%
44 | COc1ccc(C(c2nnnn2Cc2ccccc2)N2CCN(c3nc4ccccc4s3)CC2)cc1OC (stereo not given) | 8.79%
45 | CNC(=O)NC(=O)COC(=O)/C=C/c1cccc(Br)c1 | 4.26%
46 | COC(=O)c1cccc(CSc2nc(-c3ccccc3)c(C#N)c(=O)[nH]2)c1 | -0.22%
47 | c1ccc(CSc2ncnc3ccccc23)cc1 | -0.1%
48 | N#CCSc1ncnc2ccccc12 | 0.16%

Row | Structure (SMILES) | CPE inhibition
49 | c1ccc(OCCOc2ncnc3ccccc23)cc1 | 2.27%
50 | COCCNC(=O)COc1ncnc2ccc(Br)cc12 | 0%
51 | O=C(COc1ncnc2ccccc12)NCCc1ccccc1 | 4.07%
52 | O=C(COc1ncnc2ccc(Br)cc12)NC1CCCC1 | -0.78%
53 | CCOC(=O)c1c(C)c(C(=O)Nc2ccc3c(c2)OCCO3)c(C)n1C | -0.46%
54 | N#Cc1nc(-c2ccco2)oc1NCc1ccco1 | 1.01%
55 | O=C(COc1ccccc1)Nc1ccccc1C(=O)NCc1ccco1 | -0.74%
56 | COc1ccc(NC(=O)CN(C)C(=O)c2ccc3[nH]c4c(c3c2)CC(C)CC4)cc1 (stereo not given) | 6.52%
57 | CC1CCc2[nH]c3ccc(C(=O)N(C)CC(=O)Nc4ccc(F)cc4)cc3c2C1 (stereo not given) | 5.53%
58 | CCOc1cccc2c1OC1(C)CC2NC(=O)N1c1ccc(OC)cc1 (stereo not given) | 0.71%
59 | C=CCN(c1ccc(F)cc1)S(=O)(=O)c1cc(C(=O)OCC(=O)N(C)C2CCS(=O)(=O)C2)ccc1Cl (stereo not given) | 0.97%
60 | CCC(=O)NC(=S)Nc1ccc(NC(=O)COc2ccc(Cl)cc2Cl)cc1 | 3.92%
61 | CCC(=O)NC(=S)Nc1ccc(NC(=O)COc2ccccc2)cc1 | -0.96%
62 | Nc1nc(SCCN2C(=O)c3ccccc3C2=O)n[nH]1 | -0.57%
63 | CCOC(=O)C1(Cc2cccc(OC)c2)CCN(Cc2cccn2-c2ccccn2)CC1 | 0.49%
64 | CCOC(=O)C1(Cc2ccccc2)CCN(Cc2cccn2-c2nccs2)CC1 | 3.06%
65 | O=C(O)CN=C(NS(=O)(=O)c1ccc(Cl)cc1)c1ccc(F)cc1 | 0.86%
66 | O=C(CSc1nc2ccccc2c(=O)n1Cc1ccco1)NCc1ccco1 | 0.72%
67 | CCOC(=O)CSc1nc2ccccc2c(=O)n1Cc1ccco1 | 0.79%
68 | Cc1[nH]n(-c2ccccc2)c(=O)c1Sc1ccc(Cl)cc1 | 2.83%
69 | Cc1ccc(OCCn2cnc3cc([N+](=O)[O-])ccc3c2=O)cc1 | 5.29%
70 | COc1ccc(N(CC(=O)NC2CCCCC2)C(=O)c2ccc(C)s2)cc1OC | 5.93%
71 | COc1ccc(N(CC(=O)NC2CCCC2)C(=O)c2ccc(C)s2)c(OC)c1 | 41%
72 | CC(=O)c1ccc(OCCCC(=O)NNC(=O)c2ccccn2)cc1 | 1.08%

Row | Structure (SMILES) | CPE inhibition
73 | Cn1c(=O)c2ccccc2n(CC(=O)N2CCCc3ccccc32)c1=O | 12.6%
74 | COc1cc(C2NC(=O)NC(C)=C2C(=O)OCc2ccc(C)cc2)cc(OC)c1OC (stereo not given) | 1.37%
75 | CN(CC(=O)Nc1ccc(Cl)c(Cl)c1)C(=O)CNC(=O)C1CCCCC1 | -0.65%
76 | O=C(Cn1cnc2ccccc21)N/N=C/c1ccccc1 | 1.41%
77 | CCOC(=O)c1c(-c2ccccc2)csc1NC(=O)c1cc(-c2ccccc2OC)on1 | 3.07%
78 | COC(=O)c1c(-c2ccccc2)noc1C | 3.69%
79 | CCOC(=O)c1c(-c2cccc(C)c2)csc1NC(=O)C1CC=CCC1C(=O)O (stereo not given) | 1.3%
80 | COC(=O)c1c(-c2ccc(C)cc2)csc1NC(=O)c1c(-c2ccccc2)noc1C | 45.8%
81 | O=C(COc1ccc(S(=O)(=O)N2CCOCC2)cc1)NC1CC1 | 0.7%
82 | CCO/N=C1\C(=O)N(c2ccccc2)c2ccccc21 | 10.6%
83 | CN1CCN(c2ccc(Nc3ccnc4cc(Cl)ccc34)cc2)CC1 | 0.21%
84 | Cc1ccc2[nH]ccc(=O)c2c1 | 4.4%
85 | CCNc1oc(-c2cccc3ccccc23)nc1C#N | 31%
86 | CNc1oc(-c2cccc3ccccc23)nc1C#N | 22.2%
87 | O=C(NC1CCCCC1)c1cc(S(=O)(=O)N2CCOCC2)c(Cl)cc1Cl | -0.26%
88 | CC1CCN(C(=O)CCc2nnc3ccc(NCCCN4CCCC4=O)nn23)CC1 | 2.33%
89 | COC(=O)c1ccc(COC(=O)CNC(=O)c2ccc(-c3ccccc3)cc2)cc1 | 3.63%
90 | COc1ccc2oc(C(=O)NCCC(C)C)c(C)c2c1 | 3.36%
91 | Cc1nc2ccccc2nc(C)c1=NOCc1cccc(Cl)c1 | 3.77%
92 | Cc1nc2ccccc2nc(C)c1=NOCc1ccc(C#N)cc1 | 3.19%
93 | CCNC(=O)CC1C(=O)N(c2ccc(F)cc2)C(=S)N1CCc1ccncc1 (stereo not given) | -1.58%
94 | CCOC(=O)c1sc(NS(=O)(=O)c2ccc(F)cc2)nc1C | -0.12%
95 | O=S(=O)(NC1CCN(Cc2ccccc2)CC1)c1ccc2ccccc2c1 | -0.58%
